Records with an inconclusive call do not appear. Entries that show only a call come without a potency. Activity calls are given as the source filed them. Unless noted, calls come from the whole dose curve; as a rule, active = well fitted curve in the direction sought with a large enough effect; inconclusive = small, poorly fitted or top-dose-only effect, or another doubt; inactive = no such curve, though single readings can be large; an effect the other way counts as inactive or inconclusive.
Tests used:
[1] = qHTS assay for measurement of the activity of small molecule inhibitors on Zika virus induced Caspase-3 activity in human iPSC derived neural progenitor cells (hNPCs) (AID 1224857); note: nearly all actives have a fitted effect of over 65% in size
How it was run: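 hNPCs seeded 350 cells/well, cultured 16–20 h; compounds added 1 h before ZIKV (2 FFU/cell), 37 C 6 h. Caspase-Glo 3/7 luminescence after 30 min RT; % inhibition from induction scaled to uninfected (0%) and infected (100%) wells.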

[2] = qHTS assay for measurement of the activity of small molecule inhibitors on Zika virus induced Caspase-3 activity in human astrocytoma cells (AID 1224859)
How it was run: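 Luminescence read-out (Caspase-Glo 3/7, 30 min RT) of caspase activity in SNB-19 cells infected 6 h with ZIKV, 2 FFU/cell, after 1 h compound pretreatment; % inhibition from induction normalised to uninfected (0%) and infected (100%) wells.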

[3] = P-glycoprotein substrates identified in KB-3-1 adenocarcinoma cell line, qHTS therapeutic library screen (AID 1346986); note: nearly all actives have a fitted effect of over 60% in size
How it was run: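 Cells seeded 500/well in DMEM/10% FCS; compounds pinned in dose-response; 72 h incubation; CellTiter-Glo added, 5 min, luminescence. KB-8-5-11 run ±tariquidar to test reversal of P-gp resistance.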

[4] = P-glycoprotein substrates identified in KB-8-5-11 adenocarcinoma cell line, qHTS therapeutic library screen (AID 1346987); note: nearly all actives have a fitted effect of over 65% in size; note: potency is the fitted concentration of half-maximal effect
How it was run: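 Steps: plate 500 KB-8-5-11 cells/well in DMEM + 10% FCS (colchicine removed); pin compounds in dose-response; incubate 72 h, 37 degree C, 5% CO2; add CellTiter-Glo, 5 min; read luminescence.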

[5] = NS1 protein of Zika virus - qHTS assay to identify small molecule inhibitors in human HEK 293 cells (AID 1347053); note: series mostly up to about 46 µM; nearly all actives have a fitted effect of over 55% in size
How it was run: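 Following 20 h seeding, HEK 293 cells took compound, then 1 h later ZIKV MR766 (MOI = 0.5). Incubation ran 24 h at 37 C before TR-FRET detection of NS1; a drop in signal indicates inhibition.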

[6] = qHTS of pediatric cancer cell lines to identify multiple opportunities for drug repurposing: Primary screen for TC32 cells (AID 1347089); note: nearly all actives have a fitted effect of over 60% in size
How it was run: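 Measured quantity: luminescence from CellTiter-Glo, reflecting metabolically active TC32 cells following 48 h of compound. Curves came straight from multi-point titrations, with 8 or 11 points in primary and 11 in confirmatory screening.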

[7] = qHTS of pediatric cancer cell lines to identify multiple opportunities for drug repurposing: Primary screen for SJ-GBM2 cells (AID 1347091)
How it was run: (§1)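 Cell viability, CellTiter-Glo luminescence; 500-1,000 cells/well, 8- or 11-point titration, 48 h compound exposure at 37 degrees C, 5% CO2. Controls: DMSO neutral, bortezomib 2.3 µM final as positive.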

[8] = qHTS of pediatric cancer cell lines to identify multiple opportunities for drug repurposing: Primary screen for A673 cells (AID 1347092); note: nearly all actives have a fitted effect of over 45% in size
How it was run: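 Cells are plated, rested 5 h, dosed by pintool, incubated 48 h, then lysed with CellTiter-Glo and read by luminescence. DMSO is the neutral control; bortezomib at 2.3 uM final is the positive control.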

[9] = qHTS of pediatric cancer cell lines to identify multiple opportunities for drug repurposing: Primary screen for SK-N-MC cells (AID 1347093); note: series mostly up to about 46 µM
How it was run: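 Metabolically active cells were quantified by ATP-dependent luminescence (CellTiter-Glo, 15 min at room temperature) following 48 h treatment. Cells had been plated at 500-1,000 per well and settled for 5 h beforehand.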

[10] = qHTS of pediatric cancer cell lines to identify multiple opportunities for drug repurposing: Primary screen for BT-37 cells (AID 1347094); note: series mostly up to about 57 µM
How it was run: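 Plated cells (500-1,000 per well, growth media) were allowed to settle for 5 hours, treated with compound dilutions for 48 hours, then lysed with CellTiter-Glo for 15 min at room temperature before luminescence reading.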

[11] = qHTS of pediatric cancer cell lines to identify multiple opportunities for drug repurposing: Primary screen for DAOY cells (AID 1347090); note: series mostly up to about 46 µM; nearly all actives have a fitted effect of over 55% in size
How it was run: as §1

[12] = target: Atrial natriuretic peptide receptor 2 (Homo sapiens) (UniProt P20594); experiment: Natriuretic polypeptide receptor (hNpr2) antagonism - Pilot subtype selectivity assay (AID 1347050; calls by dose curve)
How it was run: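 Pilot selectivity screen against hNpr2: HEK293 cGMP-sensor cells are treated with LOPAC1280 compounds, then with hNppC peptide at 1 nM final. The cGMP-driven luminescence change over 20 min at room temperature is the read-out.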

[13] = target: T1, Tyrosine-protein phosphatase non-receptor type substrate 1 (Homo sapiens) + Leukocyte surface antigen CD47 (Homo sapiens) (UniProt P78324+Q08722); experiment: CD47-SIRPalpha protein protein interaction - LANCE assay qHTS validation (AID 1347057; active = well fitted curve in the direction sought with a large enough effect in the signal ratio, with a control signal flat, not every such curve was filed as active; the % refers to the signal ratio; note: series mostly up to about 38 µM)
How it was run: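 First, His-tagged CD47 and Eu-labelled anti-His antibody met the compound for 30 min; next, site-specifically biotinylated SIRPalpha was added for 30 min; finally streptavidin-APC was added before reading the TR-FRET ratio.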

[14] = target: T1, Tyrosine-protein phosphatase non-receptor type substrate 1 (Homo sapiens) + Leukocyte surface antigen CD47 (Homo sapiens); experiment: CD47-SIRPalpha protein protein interaction - HTRF assay qHTS validation (AID 1347058; active = well fitted curve in the direction sought with a large enough effect in the signal ratio, not every such curve was filed as active; the % refers to the signal ratio;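 note: recombinant soluble extracellular CD47 with His tag and biotinylated SIRPalpha domains; series mostly up to about 38 µM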)
How it was run: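 TR-FRET read (Ch1/Ch2 ratio) of soluble extracellular CD47 and Avi-biotinylated SIRPalpha domains in PBS pH 7.4 with 0.05% IGEPAL; 7-point compound titration. Sequential 30 min room-temperature steps; non-biotinylated SIRPalpha as control inhibitor.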

[15] = target: T1, Tyrosine-protein phosphatase non-receptor type substrate 1 (Homo sapiens) + Leukocyte surface antigen CD47 (Homo sapiens); experiment: CD47-SIRPalpha protein protein interaction - Alpha assay qHTS validation (AID 1347059);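 note: bead proximity luminescence from CD47 binding SIRPalpha after compound preincubation with SIRPalpha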
How it was run: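 Binding is measured by AlphaScreen proximity: Ni-NTA acceptor beads capture His-CD47, streptavidin donor beads capture biotin-SIRPalpha. Each of three additions (SIRPalpha with compound, CD47, beads) incubates 30 min at room temperature protected from light.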

[16] = target: Parathyroid hormone/parathyroid hormone-related peptide receptor (Homo sapiens) (UniProt Q03431); experiment: qHTS for PTHR1 Agonists: Optimization Screen against the NCGC LOPAC library (AID 1347079);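 note: GloSensor cAMP luminescence in HEK-293 GP2 cells expressing human PTHR1 with IBMX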
How it was run: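 Agonist readout: GloSensor cAMP luminescence, read after 15 min at room temperature. HEK-293-derived GP2 line carries PTHR1; compounds tested as a titration for 1 hr at 37C in presence of IBMX. M-PTH (1-15) served as control.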

T1 sequence (P78324 whole entry, looked up): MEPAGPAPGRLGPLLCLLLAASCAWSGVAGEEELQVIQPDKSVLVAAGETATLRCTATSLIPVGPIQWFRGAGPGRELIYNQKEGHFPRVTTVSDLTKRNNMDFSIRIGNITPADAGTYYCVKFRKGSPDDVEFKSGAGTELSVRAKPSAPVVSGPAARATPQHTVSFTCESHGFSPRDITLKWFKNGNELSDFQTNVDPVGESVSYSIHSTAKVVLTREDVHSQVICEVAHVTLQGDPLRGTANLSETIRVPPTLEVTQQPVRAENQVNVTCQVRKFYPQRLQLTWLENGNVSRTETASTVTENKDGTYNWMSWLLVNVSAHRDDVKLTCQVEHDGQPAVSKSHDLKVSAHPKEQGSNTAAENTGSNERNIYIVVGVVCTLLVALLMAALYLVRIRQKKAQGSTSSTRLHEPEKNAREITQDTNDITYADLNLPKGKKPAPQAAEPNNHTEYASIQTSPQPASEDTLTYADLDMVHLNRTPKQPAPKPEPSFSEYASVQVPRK
T1 sequence (Q08722 whole entry, looked up): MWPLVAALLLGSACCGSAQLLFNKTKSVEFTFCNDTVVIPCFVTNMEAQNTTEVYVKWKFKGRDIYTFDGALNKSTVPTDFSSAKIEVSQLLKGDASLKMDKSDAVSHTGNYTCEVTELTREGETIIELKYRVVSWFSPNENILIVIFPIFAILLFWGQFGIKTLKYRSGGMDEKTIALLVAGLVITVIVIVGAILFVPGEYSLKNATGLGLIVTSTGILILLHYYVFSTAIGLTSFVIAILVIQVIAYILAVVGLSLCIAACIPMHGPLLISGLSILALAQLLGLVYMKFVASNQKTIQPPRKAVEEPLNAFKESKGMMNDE
Sequence of Parathyroid hormone/parathyroid hormone-related peptide receptor (Homo sapiens) (Q03431 whole entry, looked up): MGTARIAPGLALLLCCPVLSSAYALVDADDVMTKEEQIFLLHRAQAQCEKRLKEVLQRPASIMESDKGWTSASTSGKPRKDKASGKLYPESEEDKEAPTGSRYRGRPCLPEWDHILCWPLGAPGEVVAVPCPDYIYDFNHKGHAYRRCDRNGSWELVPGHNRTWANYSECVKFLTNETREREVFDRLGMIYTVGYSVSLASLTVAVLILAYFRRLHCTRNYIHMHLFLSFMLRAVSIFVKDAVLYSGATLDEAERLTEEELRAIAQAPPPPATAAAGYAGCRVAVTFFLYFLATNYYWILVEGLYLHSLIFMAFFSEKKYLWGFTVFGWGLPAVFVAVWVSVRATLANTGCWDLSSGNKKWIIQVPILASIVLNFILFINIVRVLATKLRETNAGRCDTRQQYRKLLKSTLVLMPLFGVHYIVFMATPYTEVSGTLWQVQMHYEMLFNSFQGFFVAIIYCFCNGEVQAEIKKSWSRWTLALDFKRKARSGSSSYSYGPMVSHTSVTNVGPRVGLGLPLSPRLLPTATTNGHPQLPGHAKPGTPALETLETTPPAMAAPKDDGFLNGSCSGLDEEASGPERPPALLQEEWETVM
Sequence of Atrial natriuretic peptide receptor 2 (Homo sapiens) (P20594 whole entry, looked up): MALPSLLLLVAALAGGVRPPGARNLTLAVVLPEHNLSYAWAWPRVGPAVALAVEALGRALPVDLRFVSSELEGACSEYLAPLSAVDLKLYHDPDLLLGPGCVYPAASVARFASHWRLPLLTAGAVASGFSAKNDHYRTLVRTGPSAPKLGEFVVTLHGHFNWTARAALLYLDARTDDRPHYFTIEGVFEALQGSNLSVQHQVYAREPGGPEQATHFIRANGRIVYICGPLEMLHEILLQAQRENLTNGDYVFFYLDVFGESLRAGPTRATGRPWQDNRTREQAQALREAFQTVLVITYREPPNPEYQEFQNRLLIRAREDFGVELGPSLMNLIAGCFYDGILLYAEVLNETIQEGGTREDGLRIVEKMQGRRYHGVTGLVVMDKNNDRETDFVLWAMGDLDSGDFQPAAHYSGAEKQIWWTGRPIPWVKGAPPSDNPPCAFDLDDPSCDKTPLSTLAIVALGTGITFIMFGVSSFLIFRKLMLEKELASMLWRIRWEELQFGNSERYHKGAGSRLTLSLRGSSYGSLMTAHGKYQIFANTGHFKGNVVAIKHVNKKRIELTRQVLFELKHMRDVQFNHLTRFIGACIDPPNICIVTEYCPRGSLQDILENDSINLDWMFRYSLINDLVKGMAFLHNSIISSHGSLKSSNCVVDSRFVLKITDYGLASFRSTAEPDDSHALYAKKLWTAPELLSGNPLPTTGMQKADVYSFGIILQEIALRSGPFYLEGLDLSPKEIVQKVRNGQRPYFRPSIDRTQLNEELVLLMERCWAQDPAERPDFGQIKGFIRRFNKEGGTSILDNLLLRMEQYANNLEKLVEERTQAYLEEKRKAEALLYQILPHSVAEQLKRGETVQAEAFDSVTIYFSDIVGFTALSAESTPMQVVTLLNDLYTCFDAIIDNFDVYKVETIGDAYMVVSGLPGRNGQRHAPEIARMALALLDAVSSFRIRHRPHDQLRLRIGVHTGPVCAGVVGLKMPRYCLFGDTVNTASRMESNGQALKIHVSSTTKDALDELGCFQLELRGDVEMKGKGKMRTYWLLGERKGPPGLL

Row | Structure (SMILES) | Potency [1] | outcome [2] | Potency [3] | Potency [4] | Potency [5] | Potency [6] | Potency [7] | Potency [8] | Potency [9] | Potency [10] | Potency [11] | Potency [12] | outcome [13] | outcome [14] | Potency [15] | outcome [16]
1 | CN(C)C(=O)CNC(=O)Cc1ccccc1 | inactive | inactive | inactive | inactive | inactive | inactive | inactive | inactive | inactive | inactive | – | – | – | – | – | –
2 | CO[C@]1(NC(=O)CSC(F)F)C(=O)N2C(C(=O)O)=C(CSc3nnnn3CCO)CO[C@H]21 | inactive | inactive | inactive | inactive | inactive | inactive | inactive | inactive | inactive | inactive | inactive | – | – | – | – | –
3 | CC(C(O)c1ccccc1)N(C)CCOC(c1ccccc1)c1ccccc1 (stereo not given) | inactive | inactive | – | 14.6 µM (active) | inactive | inactive | – | – | – | – | inactive | – | – | – | – | –
4 | O=C(CO)[C@@H](O)[C@H](O)[C@@H](O)CO | inactive | inactive | – | inactive | inactive | inactive | inactive | inactive | inactive | inactive | inactive | – | – | – | – | –
5 | Brc1ccc([C@H]2CN3CCSC3=N2)cc1 | inactive | inactive | – | inactive | inactive | – | – | – | – | – | – | inactive | inactive | inactive | inactive | inactive
6 | O=C(O)Cc1ccccc1Oc1ccc(Cl)cc1Cl | inactive | inactive | inactive | inactive | inactive | inactive | inactive | inactive | inactive | inactive | inactive | – | – | – | – | –
7 | COc1cc(NS(=O)(=O)c2ccc(N)cc2)nc(C)n1 | inactive | inactive | inactive | inactive | inactive | inactive | – | inactive | inactive | inactive | inactive | – | – | – | – | –
8 | CC(=O)Nc1ccc(S(=O)(=O)Nc2cc(C)on2)cc1 | inactive | inactive | – | inactive | inactive | inactive | inactive | inactive | inactive | inactive | inactive | – | – | – | – | –
9 | O=C(CCCCCCCCC#CI)Oc1ccccc1 | inactive | inactive | inactive | inactive | inactive | inactive | – | inactive | inactive | inactive | inactive | – | – | – | – | –
10 | OCc1cccnc1 | inactive | inactive | – | inactive | inactive | inactive | inactive | inactive | inactive | inactive | inactive | – | – | – | – | –
11 | C[N+](C)(C)CCO | inactive | inactive | – | inactive | inactive | – | – | – | – | – | – | inactive | inactive | inactive | inactive | inactive
12 | CC(=O)OCC(=O)Nc1cc(C#N)cc(NC(=O)COC(C)=O)c1Cl | inactive | inactive | inactive | inactive | – | inactive | inactive | inactive | inactive | inactive | inactive | – | – | – | – | –
13 | NC(=O)C1(N2CCCCC2)CCN(CCCN2c3ccccc3CCc3ccc(Cl)cc32)CC1 | inactive | inactive | – | – | – | – | – | – | – | – | – | – | – | – | – | –
14 | CC(=O)[C@H]1CC[C@H]2[C@@H]3C=CC4=CC(=O)CC[C@@]4(C)[C@@H]3CC[C@]12C | inactive | inactive | – | inactive | inactive | inactive | inactive | inactive | – | inactive | inactive | – | – | – | – | –
15 | COc1cc(C=O)ccc1O | inactive | inactive | – | inactive | inactive | inactive | inactive | inactive | inactive | inactive | inactive | – | – | – | – | –
16 | Brc1ccccc1-c1ccccc1 | inactive | inactive | – | inactive | inactive | inactive | inactive | inactive | – | inactive | inactive | – | – | – | – | –
17 | Cc1ncc(CO)c(CO)c1O | inactive | inactive | – | inactive | inactive | inactive | inactive | inactive | inactive | inactive | inactive | – | – | – | – | –
18 | COC(=O)c1c(Cl)c(Cl)c(C(=O)OC)c(Cl)c1Cl | inactive | inactive | – | inactive | inactive | inactive | inactive | inactive | inactive | inactive | inactive | – | – | – | – | –
19 | O=C(O)c1[nH]n(-c2ccc(S(=O)(=O)O)cc2)c(=O)c1N=Nc1ccc(S(=O)(=O)O)cc1 | inactive | inactive | – | inactive | inactive | inactive | inactive | inactive | inactive | inactive | inactive | – | – | – | – | –
20 | CN1CCC(=C2c3ccccc3CCc3cccnc32)CC1 | inactive | inactive | – | inactive | inactive | inactive | inactive | inactive | inactive | inactive | inactive | – | – | – | – | –
21 | c1ccc2occc2c1 | inactive | inactive | – | inactive | inactive | inactive | inactive | inactive | – | inactive | inactive | – | – | – | – | –
22 | OCCCc1ccccc1 | inactive | inactive | – | inactive | inactive | inactive | inactive | inactive | inactive | inactive | inactive | – | – | – | – | –
23 | CC1c2ccccc2CN1NC(=O)c1ccc(Cl)c(S(N)(=O)=O)c1 (stereo not given) | inactive | inactive | – | inactive | inactive | inactive | inactive | inactive | inactive | inactive | inactive | – | – | – | – | –
24 | C1N2CN3CN1CN(C2)C3 | inactive | inactive | – | inactive | inactive | inactive | inactive | inactive | inactive | inactive | inactive | – | – | – | – | –
